Cycloheximide cs = Cycloheximide Counterscreen for Small Molecule Inhibitors of Shiga Toxin. cell reporter, cycloheximide protein synthesis inhibition counterscreen. max response, %. hit rate 12% among 300,000. AID 2314, 2010; in the data active = max response mostly above about 13%, no sharp cut-off; inactive = mostly below about 14%; also: read at 38.3 µM for the half of the compounds with a filed dose
Shiga inhibitor = A qHTS for Small Molecule Inhibitors of Shiga Toxin; Vero cells, Shiga toxin protein synthesis inhibition reporter; hit rate 9.2% among 290,000; AID 2315, 2010; inhibition, % at 38.7 µM; in the data active = inhibition mostly above about 28%, no sharp cut-off; inactive = mostly below about 43%
Pf growth 48h = Primary qHTS for delayed death inhibitors of the malarial parasite plastid, 48 hour incubation; Potency, µM (highest dose often 28.7 µM), hits mostly inhibitors; hit rate 5.9% among 310,000; P. falciparum luciferase growth in erythrocytes, 48 h
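Luminescence readout; reporter = integrated firefly luciferase in P. falciparum. RBC culture at 2% hematocrit, 0.1% parasitemia final, 37 C/5% CO2; decreased signal taken as growth inhibition.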
Pf growth 96h = Primary qHTS for delayed death inhibitors of the malarial parasite plastid, 96 hour incubation | P. falciparum luciferase reporter growth, 96 h | Potency, µM (series often up to 28.7 µM), hits mostly inhibitors | hit rate 6.9% among 320,000 | AID 504834, 2011
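Compounds incubated with erythrocytes infected by luciferase-expressing P. falciparum (2% hematocrit, 0.05% parasitemia final) for 96 hours, 37 C in 5% CO2. Growth inhibition scored as decreased luciferase luminescence.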
Large screens that a line does not name were inactive. Sampled rows, rich in hits. Any-hit rate of the full collection: about 21%. Unless noted, calls follow the shape of the dose curve; as a rule, active = well fitted inhibition curve with a large enough effect; inconclusive = small, poorly fitted or top-dose-only effect, or another doubt; inactive = no such curve, though single readings can be large or run the other way.

Fc1ccc(/C=N/n2c(-c3cccs3)n[nH]c2=S)cc1	none
CCN(C(=O)c1cccs1)c1nc(-c2ccc(OC)cc2)cs1	Cycloheximide cs 43, Shiga inhibitor 101, Pf growth 96h inconclusive
O=C(NC1CC1)c1ccc(CSCc2ccccc2Cl)o1	Cycloheximide cs 26, Pf growth 48h 1.9µM
COc1cc(NC(=O)c2ccccc2[N+](=O)[O-])ccc1NC(=O)C(C)C	Pf growth 96h 9.3µM
CC(C)(C)C(=O)O/N=C(\N)c1c(Cl)cccc1Cl	none
O=C(COC(=O)c1ccc(O)cc1)NCCC1=CCCCC1	none
Cc1c(O)ccc(-c2[nH]ncc2-c2nc3ccccc3s2)c1O	none (no result: Pf growth 96h)
O=C(O)Cc1sc(N/N=C\c2ccccc2)nc1-c1ccccc1	Cycloheximide cs 52.9, Shiga inhibitor 57.7, Pf growth 96h inconclusive
Cc1ccccc1CN1CCC(N2CCC(C(=O)NCC3CCCO3)CC2)CC1 (stereo not given)	none
Brc1ccc(-c2nc(-c3ccccc3)no2)o1	Cycloheximide cs 59, Shiga inhibitor 104 (no result: Pf growth 96h)
CSCC[C@H](NC(=O)[C@H](Cc1ccccc1)n1c(=O)[nH]c2ccccc2c1=O)C(=O)N[C@@H](Cc1ccccc1)C(=O)O	Pf growth 96h inconclusive
CN(C(=O)c1ccc(NC(=O)Cc2ccc(NC(=O)C3CCCN(C(=O)C4CC4)C3)cc2)cc1)C1CC1 (stereo not given)	Pf growth 96h inconclusive (no result: Cycloheximide cs, Shiga inhibitor)
O=C(Nc1cc(S(=O)(=O)N2CCOCC2)ccc1N1CCOCC1)c1cc(=O)[nH]c2ccccc12	none
CCN(c1ccc(N=Cc2c(O)n(Cc3ccc(OC)cc3)c(=O)c3ccccc23)cc1)C(C)C	Pf growth 48h inconclusive, Pf growth 96h 1.47µM
Cc1ccc(C(=O)Nc2ccc(C(F)(F)F)n(C)c2=O)cc1	Cycloheximide cs 45.4, Shiga inhibitor 87.4
O=S(=O)(c1ccc2c(c1)OCCO2)N1CCC(n2nnc3cc(C(F)(F)F)ccc32)CC1	Pf growth 48h 13µM
COc1ccc(CNC(=O)C2CCC(CNc3c(N4CCC(C)CC4)c(=O)c3=O)CC2)cc1 (stereo not given)	Pf growth 48h inconclusive
Cc1nn(CCOc2ccccc2)c(=O)n1-c1c(F)cccc1F	Cycloheximide cs 52, Shiga inhibitor 33
CC(C)CC(=O)Nc1ccc(S(=O)(=O)N2CC3CC(C2)c2cccc(=O)n2C3)cc1 (stereo not given)	none (no result: Cycloheximide cs, Shiga inhibitor)
O=C(COC(=O)c1ccccc1O)NC(=O)NCc1ccccc1	none (no result: Cycloheximide cs, Shiga inhibitor)
CC(C)(C)CC(=O)NCCc1csc(-c2ccccc2)n1	Cycloheximide cs 21.8, Shiga inhibitor 34.0
CCOc1ccc(NC(=O)Nc2ccc3c(c2)CCC3)cc1	none
CN1C/C(=C/c2ccncc2)C(=O)/C(=C/c2ccncc2)C1	Cycloheximide cs 32.3, Pf growth 48h 2.62µM, Pf growth 96h inconclusive
CN(CC(=O)NC(=O)NC1CCCCC1)CC(=O)Nc1ccc(Cl)cc1	Pf growth 48h inconclusive, Pf growth 96h 4.1µM (no result: Cycloheximide cs, Shiga inhibitor)
COc1ccc(CCNC(=O)c2ccc(Br)cc2)cc1	none
Cc1nc(C(F)(F)F)ccc1C(=O)Nc1ccccc1N1CCOCC1	none
O=C(Nc1nnc(-c2ccc3c(c2)OCCO3)o1)c1ccc(Cc2ccccc2)cc1	none (no result: Pf growth 48h)
CCOC(=O)c1cc2c(=O)n3ccccc3nc2n(CCCOC)c1=NC(C)=O	Pf growth 96h 10µM
CCOc1ccc(/C(O)=C2/C(=O)C(=O)N(CC3CCCO3)C2c2ccco2)cc1 (stereo not given)	Cycloheximide cs 15, Shiga inhibitor 42
Cc1[nH]c(C)c(S(=O)(=O)N2CCN(c3ccc(Cl)cc3)CC2)c1C(=O)N1CCCC1	none
O=C(CCc1nc(-c2ccccc2)no1)NC1CCCCCC1	none (no result: Cycloheximide cs, Shiga inhibitor)
O=C(CCc1c[nH]c2ccccc12)Nc1ncccc1O	Cycloheximide cs 16
O=S(=O)(Nc1cccc2cccnc12)c1ccccc1Br	Cycloheximide cs 28.4 (no result: Pf growth 48h, Pf growth 96h)
COc1ccc(-c2nnc3n(CCc4ccccc4)c(=O)c4ccccc4n23)cc1OC	Pf growth 96h 11.7µM
O=C(CN1C(=O)COc2ccccc21)N1CCCC1	Pf growth 48h inconclusive
Cn1c(=O)c(=O)n(C)c2cc(S(=O)(=O)N3CCN(C4CCCCC4)CC3)ccc21	Pf growth 96h 8.3µM (no result: Pf growth 48h)
O=C(OCC(=O)c1cccs1)c1ccc(NC(=O)c2ccco2)cc1	Cycloheximide cs 59.1
COc1ccc(/C=C2\CCn3c2nc2ccccc2c3=O)cc1OC	Cycloheximide cs 28.5
Cc1ccc(OCc2cc(C(=O)N3CCCC(O)C3)no2)cn1 (stereo not given)	Cycloheximide cs 20, Shiga inhibitor 23, Pf growth 96h inconclusive
CCOC(=O)C1CCN(Cc2ccccc2C(F)(F)F)CC1	none
C#CCOCCOCCOCCNc1nc(N2CCOCC2)nc(N2CCN(C(=O)[C@H]([C@@H](C)CC)n3cc([C@@H](N)Cc4ccc(O)cc4)nn3)CC2)n1	Pf growth 48h 1.5µM, Pf growth 96h inconclusive
Cn1c(/C(C#N)=C/Nc2ccccn2)nc2ccccc21	none (no result: Pf growth 48h, Pf growth 96h)
COc1cccc(CNC(=O)CCC2CCCN(C(=O)c3cc(C)on3)C2)c1 (stereo not given)	none
COCCn1c(C(F)(F)F)ccc(NC(=O)c2ccccc2)c1=O	Cycloheximide cs 47.8, Shiga inhibitor 50.6
Cc1cc(C)cc(N(C(C)C(=O)NCc2ccc3c(c2)OCO3)S(C)(=O)=O)c1 (stereo not given)	none
ClCCN1CCN(c2ccnc3cc(Cl)ccc23)CC1	Pf growth 48h 0.828µM, Pf growth 96h 0.828µM
Cc1ccc(N2C(=O)N(CC(=O)Nc3ccc(C)cc3C)C(=O)C2C)cc1 (stereo not given)	none
CCOC(=O)c1cnc2ccc(OC)cc2c1NCc1ccccc1	Pf growth 48h 12µM, Pf growth 96h inconclusive
CCOc1ccc(Nc2nc(N)nc(CSC(=S)N3CCOCC3)n2)cc1	Cycloheximide cs 44
O=C(Nc1ccc(S(=O)(=O)NC2=NCCCCC2)cc1)c1ccc2ccccc2n1	Pf growth 48h inconclusive, Pf growth 96h inconclusive
COc1ccc(OC)c(-n2nnnc2SCC(=O)NCCc2ccccc2)c1	Pf growth 96h 9.3µM
CN(C)c1ccc(C(=O)N(Cc2ccccc2)Cc2ccccc2)cc1	Pf growth 96h 14.7µM
O=C(c1ccccc1)c1ccc2c(c1)OCCCO2	Cycloheximide cs 55, Shiga inhibitor 93
N#C/C(=C/c1ccc(C(=O)O)cc1)C(=O)NCc1ccccc1	none
Cc1nn(Cc2ccccc2)c(C)c1NC(=O)c1cc(-c2ccco2)on1	Pf growth 48h inconclusive
Cc1c(N=C2NN=C(c3ccc(Cl)cc3)CS2)c(=O)n(-c2ccccc2)n1C	Pf growth 48h inconclusive, Pf growth 96h inconclusive
COc1cccc(NC(=O)Cc2nc(-c3ccccc3)sc2-c2ccc(C)cc2)c1	Cycloheximide cs 28.1, Shiga inhibitor 51.1, Pf growth 48h inconclusive, Pf growth 96h 10.4µM
COc1ccc(S(=O)(=O)N2CCOC23CCN(S(=O)(=O)c2cc(C)ccc2C)CC3)cc1	none (no result: Cycloheximide cs, Shiga inhibitor)
CCC(=O)N(CCc1ccccc1)Cc1cc2cccc(C)c2[nH]c1=O	none
O=C1CCCN2N=C(SCC(=O)Nc3ccc(Cl)cc3)SC2=N1	Pf growth 96h 10.4µM

Bioassay records from PubChem.
